Molecules are shown by their SMILES. Values without a mark were called inactive. Calls of active or inactive are those of the source. Rule as the data show it, unless noted: active = inhibition above about 42%; inactive = the rest.

For the first assay, the target named is Nuclear receptor subfamily 5 group A member 2 (Homo sapiens) (UniProt O00482). Description: NR5A2 activity suppression in reporter cells – cell-based, luminescence, confirmation (AID 651613).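 Also: HEK293T cells co-transfected with LRH-1 and StAR promoter luciferase reporter; 0% = vehicle wells and 100% = parental cells lacking receptor.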 As to conditions: cell-based LRH-1 luciferase reporter, inverse agonism; at 3.6 µM; hits give high values. A general note: In a reporter assay the amount or activity of a reporter protein is the signal.
Chain of Nuclear receptor subfamily 5 group A member 2 (Homo sapiens) (O00482 whole entry, looked up): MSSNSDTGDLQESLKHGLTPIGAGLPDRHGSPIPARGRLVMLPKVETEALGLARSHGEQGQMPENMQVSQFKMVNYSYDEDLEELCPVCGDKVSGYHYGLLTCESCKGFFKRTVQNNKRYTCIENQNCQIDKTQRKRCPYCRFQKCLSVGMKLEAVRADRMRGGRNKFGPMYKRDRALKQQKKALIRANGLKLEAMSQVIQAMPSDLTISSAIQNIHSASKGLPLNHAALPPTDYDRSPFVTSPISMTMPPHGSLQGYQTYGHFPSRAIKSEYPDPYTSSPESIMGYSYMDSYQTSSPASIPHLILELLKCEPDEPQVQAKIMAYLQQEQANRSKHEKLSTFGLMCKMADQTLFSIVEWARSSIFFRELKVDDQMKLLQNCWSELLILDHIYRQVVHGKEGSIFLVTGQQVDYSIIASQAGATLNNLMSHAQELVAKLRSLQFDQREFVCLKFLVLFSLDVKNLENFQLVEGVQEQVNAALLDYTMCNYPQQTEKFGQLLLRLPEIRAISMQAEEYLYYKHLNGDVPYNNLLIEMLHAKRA
One may read the inhibition as the percentage by which the read-out fell short of the control. For `Cc1ccc(Oc2ccc(C(=O)NCc3ccncc3)cc2)cc1`, the inhibition was 76.8% (active).

With `O=C1c2c(O)ccc(O)c2C(=O)c2c(NCCNCCO)ccc(NCCNCCO)c21`, the inhibition was 77.4% (active).

Take `O=C(CCl)Nc1ccc(Oc2cnc3ccccc3n2)cc1`: the inhibition was 74.4% (active).

Consider `CN(C)CCNC(=O)c1ccc(Cl)c2cc3ccccc3nc12`, for which the inhibition is 73.1% (active).

`Cc1ncc(CO)c(/C=N/Nc2ccc(C(F)(F)F)cn2)c1O`: the inhibition is 84% (active).

As to `COc1ccc(S(=O)(=O)N2CCOCC2)cc1NC(=O)CCNC(=O)c1ccc(Br)cc1`, the inhibition is 100% (active).

Consider `C=C1C(=O)C23CCC4C(C)(C(=O)OC)CCCC4(C)C2CCC1(O)C3` (stereo not drawn), for which the inhibition was 70.5% (active).

For the molecule `COc1ccc(CCNc2c(C)c(C)nc3ncnn23)cc1`, the inhibition was 58.5% (active).

For `CN(C)CCNc1ccc2nnn3c4ccc(O)cc4c(=O)c1c23`, the inhibition is 71.1% (active).

Take `Cc1ccc(C(=O)C(C(=O)/C=C/c2ccccc2)=C2SCCCS2)cc1`: the inhibition is 54.2% (active).

The next assay deals with Steroidogenic factor 1 (Homo sapiens) (UniProt Q13285). Description: inverse agonism at SF1 nuclear receptor – cell-based, luminescence, high throughput, counter-screen for LRH-1 inverse agonist project (AID 651614; in the data active = inhibition above about 44%;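 also: cells cotransfected with StAR promoter reporter and SF1 expression vector; 0% = vehicle on cells with receptor and 100% = vehicle on cells lacking receptor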). As to conditions: cell-based SF1 luciferase reporter, at 3.6 µM, hits give high values. In general terms: A counterscreen serves to expose hits that act by an unwanted route or on another target.
Chain of Steroidogenic factor 1 (Homo sapiens) (Q13285 whole entry, looked up): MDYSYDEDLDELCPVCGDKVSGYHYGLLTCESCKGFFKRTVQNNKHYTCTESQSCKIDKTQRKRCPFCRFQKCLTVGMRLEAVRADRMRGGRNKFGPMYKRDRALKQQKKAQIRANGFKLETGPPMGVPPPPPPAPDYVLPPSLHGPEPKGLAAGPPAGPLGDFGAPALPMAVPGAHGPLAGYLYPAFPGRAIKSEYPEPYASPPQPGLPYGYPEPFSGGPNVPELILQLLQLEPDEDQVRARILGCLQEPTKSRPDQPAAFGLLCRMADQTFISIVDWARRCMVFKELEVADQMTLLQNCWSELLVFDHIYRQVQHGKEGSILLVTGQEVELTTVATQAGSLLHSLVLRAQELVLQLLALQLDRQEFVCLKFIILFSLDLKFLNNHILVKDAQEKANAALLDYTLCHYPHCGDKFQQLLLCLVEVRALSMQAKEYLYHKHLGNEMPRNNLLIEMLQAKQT
On to `Cc1ccc(Oc2ccc(C(=O)NCc3ccncc3)cc2)cc1`, for which the inhibition is 67.9% (active).

Take `O=C1c2c(O)ccc(O)c2C(=O)c2c(NCCNCCO)ccc(NCCNCCO)c21`: the inhibition is 56.3% (active).

For the molecule `O=C(CCl)Nc1ccc(Oc2cnc3ccccc3n2)cc1`, the inhibition is 77.4% (active).

On to `CN(C)CCNC(=O)c1ccc(Cl)c2cc3ccccc3nc12`, for which the inhibition was 67.4% (active).

In the case of `Cc1ncc(CO)c(/C=N/Nc2ccc(C(F)(F)F)cn2)c1O`, the inhibition is 70.5% (active).

For `COc1ccc(S(=O)(=O)N2CCOCC2)cc1NC(=O)CCNC(=O)c1ccc(Br)cc1`, the inhibition was 95% (active).

For the molecule `C=C1C(=O)C23CCC4C(C)(C(=O)OC)CCCC4(C)C2CCC1(O)C3` (stereo not drawn), the inhibition was 82.1% (active).

In the case of `COc1ccc(CCNc2c(C)c(C)nc3ncnn23)cc1`, the inhibition was 62.6% (active).

`CN(C)CCNc1ccc2nnn3c4ccc(O)cc4c(=O)c1c23`: the inhibition was 71.5% (active).

`Cc1ccc(C(=O)C(C(=O)/C=C/c2ccccc2)=C2SCCCS2)cc1`: the inhibition is 47.2% (active).

System in the next assay: not listed separately
Description: compounds suppressing VP16-driven luciferase signal – cell-based, luminescence, high throughput, counter-screen for LRH-1 inverse agonist project (AID 651615; in the data active = inhibition above about 33%). As to conditions: Gal4-VP16 luciferase reporter cells, at 3.6 µM, hits give high values.
On to `Cc1ccc(Oc2ccc(C(=O)NCc3ccncc3)cc2)cc1`, for which the inhibition was 52.9% (active).

For `O=C(CCl)Nc1ccc(Oc2cnc3ccccc3n2)cc1`, the inhibition was 18.3%.

For `CN(C)CCNC(=O)c1ccc(Cl)c2cc3ccccc3nc12`, the inhibition was 61% (active).

As for `Cc1ncc(CO)c(/C=N/Nc2ccc(C(F)(F)F)cn2)c1O`, the inhibition is 65.7% (active).

For the molecule `COc1ccc(S(=O)(=O)N2CCOCC2)cc1NC(=O)CCNC(=O)c1ccc(Br)cc1`, the inhibition is 67.4% (active).

As for `C=C1C(=O)C23CCC4C(C)(C(=O)OC)CCCC4(C)C2CCC1(O)C3` (stereo not drawn), the inhibition is 74% (active).

On to `CN(C)CCNc1ccc2nnn3c4ccc(O)cc4c(=O)c1c23`, for which the inhibition is 75.9% (active).

For `Cc1ccc(C(=O)C(C(=O)/C=C/c2ccccc2)=C2SCCCS2)cc1`, the inhibition is 44.5% (active).
